CHX counter = Cycloheximide Counterscreen for Small Molecule Inhibitors of Shiga Toxin. hit rate 12% among 300,000. AID 2314, 2010. max response, %. cell reporter, cycloheximide protein synthesis inhibition counterscreen; in the data active = max response mostly above about 13%, no sharp cut-off; inactive = mostly below about 14%; also: read at 38.3 µM for the half of the compounds with a filed dose; 0% is about no effect
Lassa entry inh = qHTS for Inhibitors of binding or entry into cells for Lassa Virus; Potency, µM (highest dose often 37.9 µM), without a hit: top-dose activity change, negative = inhibition, usual class: inhibitors; hit rate 1.2% among 300,000; AID 540256, 2011; Lassa virus pseudotype entry inhibition, cell reporter; calls by dose curve; tested in HEK293 cells; also: potency is read from the fitted curve at half-maximal effect; % is scaled to controls: 0 for no effect and ±100 for the full control effect; nearly all actives have a fitted effect of over 50% in size
Vaccinia Venus = qHTS for Stage-Specific Inhibitors of Vaccinia Orthopoxvirus: Venus Reporter Primary qHTS; hit rate 0.46% among 330,000; Potency, µM (titrated, usually from 36.5 µM), for inactives: at the highest dose activity change, negative = inhibition, hits mostly inhibitors; Vaccinia virus Venus reporter expression, fluorescence; AID 720580, 2013; calls by dose curve; tested in A549 cells; also: potency is read from the fitted curve at half-maximal effect; % is scaled to controls: 0 for no effect and ±100 for the full control effect; nearly all actives have a fitted effect of over 30% in size
MARV entry inh = qHTS for inhibitors of binding or entry into cells for Marburg Virus; Marburg virus pseudotyped entry inhibition, cell reporter; Potency, µM (doses to about 37.8 µM), inactives show top-dose activity change, negative = inhibition, actives largely listed as inhibitors; hit rate 1.8% among 300,000; AID 540276, 2011; calls by dose curve; tested in HEK293 cells; also: potency is read from the fitted curve at half-maximal effect; % is scaled to controls: 0 for no effect and ±100 for the full control effect
Shiga inhibitor = A qHTS for Small Molecule Inhibitors of Shiga Toxin; hit rate 9.2% among 290,000; inhibition, % at 38.7 µM; Vero cells, Shiga toxin protein synthesis inhibition reporter; in the data active = inhibition mostly above about 28%, no sharp cut-off; inactive = mostly below about 43%; also: 0% is about no effect
Vaccinia mCherry = qHTS for Stage-Specific Inhibitors of Vaccinia Orthopoxvirus: mCherry Reporter Primary qHTS; Vaccinia virus mCherry reporter infection, fluorescence; Potency, µM (titrated, usually from 36.5 µM), for inactives: at the top dose activity change, negative = inhibition, hits mostly inhibitors; hit rate 0.63% among 310,000; AID 720579, 2013; calls by dose curve; tested in A549 cells; also: potency is read from the fitted curve at half-maximal effect; % is scaled to controls: 0 for no effect and ±100 for the full control effect; nearly all actives have a fitted effect of over 35% in size
An asterisk follows results filed as active; i = inactive; u = inconclusive; x = not tested or not shown; [ ] = another dose, or the depositor's remark. Many of the other results were omitted from the sample, so hits are more common in it than they were.

SMILES	CHX counter	Lassa entry inh	Vaccinia Venus	MARV entry inh	Shiga inhibitor	Vaccinia mCherry
O=C(CSc1ccccn1)Nc1cccc(NC(=O)CSc2ccccn2)n1	18	0%	-15%	0%	20	-10%
CCOc1ccc(NC(=O)CN2C(=O)CC(C)Sc3ccccc32)cc1 (stereo not given)	x	x	0%	3%[46.1 µM]	x	4%
NC(=O)c1ccccc1OCC(=O)Nc1ccc(Cl)c(Cl)c1	39*	x	x	x	71*	x
COc1ccc(C(=O)OC2CCN(C)CC2)cc1	8	2%	1%	u	8	x
Cc1ccsc1/C=N/NC(=O)Cc1ccc(Cl)cc1	9	x	-14%	x	19	-31%
Cc1cccc(NC(=O)CSc2ccc(-c3ccco3)nn2)c1	20*	0%	-18%	-6%	17	-2%
O=C(/C=C/c1ccc(Cl)c(Cl)c1)NC1=NCCS1	35*	-12%	5%	-20%[46.1 µM]	79*	-3%
CCCC1(C)Nc2ccccc2-c2nc3ccccc3n21 (stereo not given)	53*	24%	-11%	-4%	81*	u
COc1ccc(N=CC2=C(O)CC(C)(C)CC2=O)cc1	36*	16%	-27%	-15%[46.1 µM]	65*	x
COc1ccc(Nc2nc(=O)c3cc([N+](=O)[O-])ccc3s2)cc1	4	x	x	x	-4	x
Cc1cc(NC(=O)Nc2ccc(C)c(C)c2)no1	43*	11%	-20%	u	97*	-42%
CN(C)C(=O)Oc1ccc(-c2cn3cc(Cl)ccc3n2)cc1	50*	u	-10%	u	55*	-2%
COc1ccccc1N1CCN(C(=O)c2cnn(-c3ccc(F)cc3F)c2C2CCNCC2)CC1	x	9%[46.1 µM]	-10%	x	x	-7%
O=C(COC(=O)c1ccc(F)cc1F)NCCNC(=O)COC(=O)c1ccc(F)cc1F	1	16%[46.1 µM]	1%	6%[46.1 µM]	-29	-13%
COc1ccc(CNC(=O)C2COc3ccccc3O2)c(OC)c1 (stereo not given)	31*	x	x	x	103*	x
O=C(CN1C(=O)NC2(CCCc3ccccc32)C1=O)N1CCc2ccccc2C1 (stereo not given)	-5	4%	3%	2%	-5	x
CCN1CCC(N(Cc2ccc(F)cc2)C(=O)Nc2cccc(C(F)(F)F)c2)CC1	x	u	-16%	x	x	-20%
O=C(O)c1cc2ccccc2c2cc(Br)ccc12	-5	x	-15%	x	7	0%
CC(=O)c1c(C)[nH]c(C(=O)Nc2cccc(S(=O)(=O)N(C)c3ccccc3)c2)c1C	-5	u	-17%	13µM*	2	-11%
CC(C)(C)C(=O)Nc1nnc(COc2ccc(Cl)cc2)s1	25*	3%	-16%	9%	38*	i
Cc1ccc(C(=O)Nc2ccc(N3CCN(C)CC3)nc2)cc1	32*	1%	9%	24%[46.1 µM]	41	-14%
O=C(Nc1ccn(-c2ccccc2)n1)c1ccc(Cl)cc1	45*	-4%	-22%	u	106*	i
CC(=O)COc1ccc2c3c(c(=O)oc2c1)CCCC3	17*	u	x	0%	50	x
C/C(=N\NC(=O)c1c(C)nc2ccccn12)c1ccc(C(C)(C)C)cc1	11	u	u	-4%[46.1 µM]	4	-19%
COc1cccc(CNC(=O)c2c(OC)cc(=O)n3c2CCN(C(=O)c2csc(C)n2)CC3)c1	x	x	-10%	x	x	-15%
O=C(CSc1n[nH]c(-c2ccccn2)n1)Nc1ccccc1	-4	u	-24%	u	-10	7.9µM*
COc1ccc(/C=C2/N=C(SC)NC2=O)cc1OC	16*	u	-23%	9%	13	-6%
CC1=C(C(=O)Nc2ccccc2)C(c2ccncc2)n2nc(SCc3ccccc3F)nc2N1 (stereo not given)	x	-5%[46.1 µM]	-7%	29%[46.1 µM]	x	-11%
Cc1ccc(Cn2c(C)c(CNCCCc3ccccc3)c(C(=O)O)c2C)cc1	x	20%[46.1 µM]	-1%	-26%[46.1 µM]	x	0%
